From PubChem BioAssay (Tox21) come the findings set out here.

Where “and” joins values, the source holds several entries; their conditions need not be identical. Equal entries are not always repeated. Records with an inconclusive call do not appear. Where a call stands in place of a potency, no number is given. Calls of active or inactive are those of the source. Calls follow the shape of the full dose curve.
Potency is read from the fitted curve at half-maximal effect.

Chain of Beta-2 adrenergic receptor (Homo sapiens) (P07550 whole entry, looked up): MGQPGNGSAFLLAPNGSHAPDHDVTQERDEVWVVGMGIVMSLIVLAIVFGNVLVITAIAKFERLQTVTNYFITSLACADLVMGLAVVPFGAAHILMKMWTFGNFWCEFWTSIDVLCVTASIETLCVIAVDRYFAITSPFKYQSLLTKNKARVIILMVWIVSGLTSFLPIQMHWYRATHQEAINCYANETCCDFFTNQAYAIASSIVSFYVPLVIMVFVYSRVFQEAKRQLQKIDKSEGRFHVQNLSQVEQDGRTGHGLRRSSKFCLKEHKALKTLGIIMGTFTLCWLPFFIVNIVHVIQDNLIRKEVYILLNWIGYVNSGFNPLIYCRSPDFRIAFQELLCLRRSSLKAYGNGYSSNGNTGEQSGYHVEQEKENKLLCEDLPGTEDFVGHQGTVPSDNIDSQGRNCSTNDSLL

This test concerns the target Beta-2 adrenergic receptor (Homo sapiens) (UniProt P07550). As to the kind of experiment: Adrenergic beta2 receptor (ADRB2) small molecule antagonists, cell-based qHTS assay (AID 1963592). Also: nearly all actives have a fitted effect of over 50% in size. The note with it: CHO-ADRB2 cells, isoproterenol-stimulated cAMP HTRF ratio, 0.5 h; series mostly up to 92.4 µM. From the text:
U.S. Tox21 Program National Center for Advancing Translational Sciences [NCATS] Division of Preclinical Innovation [DPI] U.S. Environmental Protection Agency [EPA] National Institutes of Environmental Health Sciences [NIEHS] National Toxicology Program [NTP] U.S. Food and Drug Administration [FDA] Tox21 Assay Overview: Beta adrenergic receptors (Beta-ARs) belong to the G-protein coupled receptor (GPCR) superfamily, includes three subtypes - beta1, beta2, and beta3. Beta1-AR is the predominant receptor subtype expressed in the heart, and beta2-AR is expressed in the kidney, lung, blood vessel and in the heart, and beta3 is found in the adipocytes. Beta1 and 2 ARs couple to Gs protein and elevate cyclic adenosine mono phosphate (cAMP), which activates protein kinase A and leads to the downstream signaling responsible for the physiological actions. Beta-AR agonists or antagonists are the most prescribed therapeutic agents for heart failure and asthma, and these were one of the first target receptors for the rational drug design. Tox21 10K compound library was screened using the cAMP-Gs dynamic assay (Cisbio Bioassays, Shelton, CT) to identify agonists/antagonists of the Gs-coupled human adrenergic, beta2 receptor (ADRB2) in the CHO-ADRB2 cell line (Codex BioSolutions, Inc. Gaithersburg, MD), which stably over-expresses ADRB2. The principle of cAMP-Gs dynamic assay is based on HTRF technology, which facilitates the fluorescence resonance energy transfer (FRET) between donor Europium cryptate and acceptor d2-labeled cAMP. The cAMP generated within cells competes with the red acceptor, d2-labled cAMP, for binding to the monoclonal anti-cAMP-cryptate (Europium donor). An increase in intracellular cAMP leads to the disruption of FRET signal, and the signal is inversely proportional to the cAMP concentration. Propranolol HCl (Sigma-Aldrich, St. Louis, MO) was used as a positive control in the screening.
Tox21 Assay Protocol Summary: CHO-ADRB2 cells were dispensed at 1,000/well in 4uL assay medium into white/solid 1536-well plates (Greiner Bio-One North America Inc., Monroe, NC) using a Multidrop Combi dispenser (ThermoFisher Scientific, Waltham, MA). The assay plates were incubated at 37C and 5% CO2 for an overnight (18-20hr). Then positive control and test compounds dissolved in DMSO were transferred to the assay plates at 23nL using a Pintool station (Wako, San Diego, CA). Following the compound and positive control transfer, 1uL agonist-stimulation mix containing 1nM Isoproterenol HCl, 100uM IBMX and 25uM Ro-20-1724 was added to each well of the assay plates using BioRAPTR Flying Reagent Dispenser (FRD, Beckman Coulter, Brea, CA). The assay plates were incubated at room temperature for 0.5hr. Then 2.5ul each d2-labled cAMP and anti-cAMP-cryptate solutions were added separately to each well of the assay plates using an FRD and the assay plates were incubated at room temperature for 1hr. The fluorescence signal was measured at two different wavelengths (665nm and 615nm) using an Envision plate reader (Perkin Elmer, Shelton, CT). Data were expressed as the ratio of 665 nm/615 nm.
With `CCN`, the Potency result was “inactive”.
To `COC[C@@H](NC(C)=O)C(=O)NCc1ccccc1` belongs “inactive”; to `N#CCCCl`, “inactive”; to `C=CCc1ccc(OC)cc1`, “inactive”.
With `CC[N+](=O)[O-]`, the Potency entry was “inactive”.
Consider `CC(C)c1ccc(NC(=O)N(C)C)cc1`, for which the Potency entry is “inactive”.
Take `Cc1ccccc1[N+](=O)[O-]`: the Potency entry is “inactive”.
As for `CC[C@H](N)c1ccccc1`, the Potency result was “inactive”.
`c1ccoc1`: the Potency result is “inactive”.
With `Nc1ccccc1Cl` the entry was “inactive”; with `C=CC1(C)OC(=O)N(c2cc(Cl)cc(Cl)c2)C1=O` (stereo not given), “inactive”; with `NC(=O)O`, “inactive”.
Consider `OCCCl`, for which the Potency entry was “inactive”.
With `NC(=S)c1c(Cl)cccc1Cl` the entry was “inactive”; with `CC12CC1(C)C(=O)N(c1cc(Cl)cc(Cl)c1)C2=O` (stereo not given), “inactive”.
For `C=CCN(CC=C)C(=O)C(Cl)Cl`, the Potency entry was “inactive”.
As for `CCOP(=O)(O)OCC` (tested in a mixture with another compound), the Potency entry was “inactive”.
`CN=C=S`: the Potency entry was “inactive”.
Take `CC(Cl)Cl`: the Potency entry was “inactive”.
With `CC(C)CCCCCOC(=O)c1ccccc1C(=O)OCCCCCC(C)C`, the Potency entry is “inactive”.
Consider `CC(=O)CCC(C)=O`, for which the Potency result was “inactive”.
With `CCN(CC)C(=O)SCc1ccc(Cl)cc1`, the Potency result was “inactive”.
With `Nc1ccc(Cc2ccc(N)cc2)cc1` the entry was “inactive”; with `ClC(Cl)(Cl)Br`, “inactive”; with `CN(C)NC(=O)CCC(=O)O`, “inactive”.
Turning to `[Cl-].[Cl-].[Hg+2]`, the Potency is 48.3 µM (active).
For the molecule `O=C1C=CC(=O)C=C1`, the Potency entry is “inactive”.
`O=C1CCCO1`: the Potency result was “inactive”.
Turning to `CCC[CH2][Sn]([Cl])([CH2]CCC)[CH2]CCC`, the Potency is 1.09 µM (active) and 1.37 µM (active).
To `O=[N+]([O-])c1ccc([As](=O)(O)O)cc1` belongs “inactive”; to `NNC(=O)c1ccccc1`, “inactive”.
Consider `ClCOCCl`, for which the Potency result was “inactive”.
With `O=S(=O)(O)C(F)(F)C(F)(F)C(F)(F)C(F)(F)C(F)(F)C(F)(F)F`, the Potency result was “inactive”.
Regarding `Nc1ccc(Br)cc1`, the Potency entry is “inactive”.
On to `CC1(C)C(=O)NC(=O)NC1=O`, for which the Potency entry is “inactive”.
Consider `CCC1(c2ccccc2)CCC(=O)NC1=O` (stereo not given), for which the Potency result was “inactive”.
With `CC(=O)O` the entry was “inactive”; with `NC(=O)OCCCc1ccccc1`, “inactive”.
To `Nc1nc(N)nc(Cl)n1` belongs “inactive”; to `O=P(Cl)(Cl)Cl`, “inactive”.
